# Assay results: PubChem BioAssay (NCI)
# About 79,000 compounds went through this panel and 15% of them were active in at least one assay; those are over-represented in the sample as a whole. A number with no mark means an inactive call. Active and inactive are the calls of the source. Rule as the data show it: active = growth inhibition above about 70%; inactive = the rest.
# Key:
# [1] = NCI Yeast Anticancer Drug Screen. Data for the rad50 strain (AID 155);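 also: 0% = growth of vehicle-only cultures of the same strain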; conditions: S. cerevisiae rad50 strain growth inhibition, hits give high values
# Method in brief: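 DNA repair mutant yeast, compound exposure, growth read-out; inhibition is taken relative to vehicle.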
# [2] = NCI Yeast Anticancer Drug Screen. Data for the mec2-1 strain (AID 157); conditions: S. cerevisiae mec2-1 strain, hits give high values
# Method in brief: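 mec2-1 yeast strain, carrying an alteration in DNA damage repair or cell cycle control, was exposed to compounds; growth inhibition was measured relative to vehicle-treated controls.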
# [3] = NCI Yeast Anticancer Drug Screen. Data for the sgs1 mgt1 strain (AID 161);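 also: 0% = growth of cultures given vehicle only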; conditions: S. cerevisiae sgs1 mgt1 strain, hits give high values
# Method in brief: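 Compounds are added to genetically altered yeast, and growth is compared with cultures given vehicle alone to give percent inhibition.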
# [4] = NCI Yeast Anticancer Drug Screen. Data for the cln2 rad14 strain (AID 165);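 also: 0% = growth equal to vehicle treated cultures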; conditions: S. cerevisiae cln2 rad14 strain, hits give high values
# Method in brief: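 Yeast carrying cln2 and rad14 alterations (cell cycle control and DNA damage repair) were exposed to compounds. Growth inhibition was measured against vehicle-treated controls.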
# [5] = NCI Yeast Anticancer Drug Screen. Data for the bub3 strain (AID 167); conditions: S. cerevisiae bub3 mutant strain, hits give high values
# Method in brief: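 In this screen, a yeast mutant lacking normal mitotic checkpoint function is challenged with compound. Relative growth versus vehicle gives the inhibition value.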
# [6] = NCI Yeast Anticancer Drug Screen. Data for the mlh1 rad18 strain (AID 175); conditions: S. cerevisiae mlh1 rad18 strain growth inhibition, hits give high values
# Method in brief: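 Growth inhibition of the yeast strain was measured after compound exposure and expressed relative to vehicle-treated controls. The strain carries defined defects in DNA damage repair.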
# [7] = at 5.0 µM (retest, dose inferred, filed as 0.5)
# [8] = at 50.0 µM (retest, dose inferred, filed as 5.0)
Structure (SMILES),"growth inhibition [1, 7]","growth inhibition [1, 8]",growth inhibition ([1]; at 50.0 µM),"growth inhibition [2, 7]","growth inhibition [2, 8]",growth inhibition ([2]; at 50.0 µM),"growth inhibition [3, 7]","growth inhibition [3, 8]",growth inhibition ([3]; at 50.0 µM),"growth inhibition [4, 7]","growth inhibition [4, 8]",growth inhibition ([4]; at 50.0 µM),"growth inhibition [5, 7]","growth inhibition [5, 8]",growth inhibition ([5]; at 50.0 µM),"growth inhibition [6, 7]","growth inhibition [6, 8]",growth inhibition ([6]; at 50.0 µM)
CC[CH2][Pb]([CH2]CC)([CH2]CC)[NH]S(=O)(=O)c1ccc(C)cc1,99% (active),99% (active),99.5% (active),99% (active),100% (active),99.7% (active),99% (active),99% (active),99.6% (active),98% (active),99% (active),97.9% (active),100% (active),100% (active),99.5% (active),99% (active),100% (active),99.5% (active)
Nc1c([N+](=O)[O-])cc(Cl)cc1[N+](=O)[O-],1%,84% (active),73.8% (active),0%,89% (active),63.8%,1%,98% (active),94.2% (active),1%,28%,-14.6%,-3%,86% (active),64.7%,2%,97% (active),78.3% (active)
Nc1nc(N)c(-c2ccc(Cl)c(Cl)c2)c(COc2cccc(CNS(=O)(=O)c3ccc(S(=O)(=O)F)cc3)c2)n1,3%,57%,51.1%,-3%,86% (active),49.5%,-2%,65%,58%,-4%,40%,54.8%,-3%,68%,48.8%,4%,80% (active),47%
CC1=C(N2CC2)C(=O)c2nc3n(c2C1=O)CCC3OC(=O)CCl (stereo not given),28%,61%,46.5%,6%,47%,57%,18%,60%,72.2% (active),5%,31%,57.9%,24%,19%,6%,23%,67%,66.1%
CC[C@@]1(O)C(=O)OCc2c1cc1n(c2=O)Cc2cc3c(OC)cccc3nc2-1,96% (active),92% (active),83.6% (active),96% (active),92% (active),89.4% (active),71% (active),88% (active),82.4% (active),55%,74% (active),64%,48%,78% (active),70.8% (active),86% (active),83% (active),78.8% (active)
O=C(O)C(Br)C(Br)C(=O)O.[Ag] (stereo not given),99% (active),99% (active),98.8% (active),100% (active),100% (active),99.3% (active),99% (active),100% (active),98.7% (active),97% (active),99% (active),99.1% (active),99% (active),99% (active),98.8% (active),99% (active),99% (active),99.2% (active)
C[CH2][Sn]([CH2]C(=O)OC)([CH2]C(=O)OC)[c]1ccccc1,97% (active),97% (active),83.7% (active),98% (active),98% (active),89.2% (active),98% (active),98% (active),87.8% (active),86% (active),97% (active),84.7% (active),98% (active),98% (active),86% (active),97% (active),97% (active),90.8% (active)
[N-]=[N+]=NS(=O)(=O)c1ccccc1S(=O)(=O)N=[N+]=[N-],13%,99% (active),99.2% (active),8%,100% (active),92.6% (active),9%,99% (active),99.8% (active),67%,99% (active),74.8% (active),-2%,97% (active),49.1%,18%,99% (active),99.6% (active)
BrP(NC1CCCCCC1)(c1ccccc1)(c1ccccc1)c1ccccc1,43%,97% (active),98.5% (active),39%,99% (active),99.3% (active),47%,98% (active),99.2% (active),12%,97% (active),98.7% (active),25%,98% (active),99% (active),65%,98% (active),99% (active)
ClCC[Se](Cl)(Cl)c1ccccc1,33%,75% (active),42.9%,19%,20%,55.6%,29%,48%,72% (active),25%,44%,60.5%,6%,46%,53.2%,33%,68%,86.2% (active)
CC(c1ccccc1)N1O[C@]12CC[C@@]1(C)C(CCCC13OCCO3)C2 (stereo not given in full),88% (active),97% (active),92% (active),97% (active),99% (active),94% (active),36%,97% (active),92.2% (active),95% (active),98% (active),91.2% (active),94% (active),98% (active),91% (active),93% (active),97% (active),91.5% (active)
CC1(C)C2CCC([CH2][Hg][Cl])C1C2 (stereo not given),99% (active),98% (active),98.8% (active),100% (active),95% (active),99.2% (active),100% (active),97% (active),99.2% (active),99% (active),98% (active),99% (active),99% (active),98% (active),99.3% (active),100% (active),98% (active),99% (active)
O=S(=O)(F)c1cc(Cl)c(O)cc1Cl,-143%,16%,78.3% (active),-45%,48%,57.8%,-61%,60%,79.6% (active),-41%,47%,51.5%,-57%,39%,78.2% (active),-114%,45%,83.2% (active)
O=C1C(Cl)=C(Cl)C(=O)c2ccccc21,99% (active),96% (active),97.8% (active),55%,98% (active),97% (active),99% (active),97% (active),98.2% (active),99% (active),95% (active),96.6% (active),98% (active),96% (active),97.5% (active),99% (active),96% (active),98% (active)
CCCCCCCC(=O)[O][Hg][c]1ccccc1,99% (active),99% (active),99.5% (active),100% (active),100% (active),99.8% (active),100% (active),100% (active),99.7% (active),99% (active),99% (active),99.5% (active),100% (active),99% (active),99.8% (active),100% (active),100% (active),99.7% (active)
O=C1CN2CCCCC2CN1 (stereo not given),-159%,-143%,-13.2%,-43%,-47%,7.9%,-59%,-56%,-2.65%,-58%,-60%,24.9%,-73%,-71%,1.8%,-137%,-114%,5.35%
CC1CCC2(OC1)OC1C(O)C3C4CCC5CC(OC6OC(CO)C(OC7OC(CO)C(O)C(OC8OCC(O)C(O)C8O)C7OC7OC(CO)C(O)C(OC8OC(CO)C(O)C(O)C8O)C7O)C(O)C6O)C(O)CC5(C)C4CCC3(C)C1C2C (stereo not given),95% (active),99% (active),93.2% (active),97% (active),99% (active),94% (active),93% (active),99% (active),93.8% (active),72% (active),99% (active),92.3% (active),97% (active),99% (active),93.2% (active),96% (active),98% (active),88% (active)
CC(=O)c1cc2c(cc1O)C(C)(C)CCC2(C)C,3%,3%,97.8% (active),1%,0%,98.7% (active),2%,1%,47.7%,0%,0%,95.6% (active),3%,7%,95% (active),-2%,-5%,98.8% (active)
c1cs[c]([Hg][c]2cccs2)c1,99% (active),98% (active),99.7% (active),99% (active),76% (active),99.5% (active),100% (active),97% (active),99.6% (active),97% (active),97% (active),98% (active),100% (active),98% (active),99.5% (active),99% (active),95% (active),99.5% (active)
[O]=[Sb]([OH])([OH])[c]1ccc(NC2OC(CO)C(O)C(O)C2O)cc1 (stereo not given),0%,-6%,6.45%,0%,-2%,5.65%,-1%,-20%,-13.8%,0%,-12%,-0.2%,2%,-1%,91.8% (active),1%,-3%,-10.4%
